The text below walks through data of PubChem BioAssay (Tox21).

The nature of test [1]: qHTS assay to identify small molecule agonists of the hypoxia (HIF-1) signaling pathway - cell viability counter screen (AID 1224844; calls by dose curve; further: nearly all actives have a fitted effect of over 50% in size). A digest of the protocol:
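Cytotoxicity was measured in parallel with the HRE-driven beta-lactamase readout: after 17 hrs of compound exposure at 37C, HRE-bla ME-180 cells received CellTiter-Glo and luminescence was recorded 30 min later.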
For orientation: qHTS replaces the single test concentration by a dilution series.

A short description of test [2]: qHTS assay to identify small molecule agonists of H2AX (AID 1224845; active means well fitted activation curve with a large enough effect in the signal ratio in the repeat runs, not every such curve was filed as active; the % refers to the signal ratio). A digest of the protocol:
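Wild-type CHO-K1 cells plated overnight, then exposed 3 hr at 37C to compounds at 15 concentrations (0.76% DMSO). Lysed, then HTRF anti-pH2AX(S139)-cryptate/anti-H2AX-d2 detection after 24 hr at room temperature; emissions 665 and 620 nm.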

A short description of test [3]: qHTS assay to identify small molecule agonists of the hypoxia (HIF-1) signaling pathway (AID 1224846; active means well fitted activation curve with a large enough effect in the signal ratio in the repeat runs, not every such curve was filed as active; the % refers to the signal ratio). A digest of the protocol:
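Compounds from the Tox21 10K library, dissolved in DMSO, are tested for induction of a hypoxia response element–controlled beta-lactamase reporter in ME-180 cells. Exposure lasts 17 hrs at 37C after a 5 hr settling period, followed by CCF4-AM FRET substrate.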

Test [4] is described as follows: qHTS assay to identify small molecule agonists of H2AX - cell viability counter screen (AID 1224847; calls by dose curve; further: top concentration of the series differs between compounds; nearly all actives have a fitted effect of over 30% in size). A digest of the protocol:
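Cells plated first: CHO-K1, 1000 per well in 10% FBS medium, incubated overnight at 37C. Then 15-point compound titration added (final DMSO 0.76%) for 3 hr. Finally CellTiter-Glo added and luminescence read.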

Test [5] can be described thus: qHTS assay to identify small molecule antagonists of the estrogen related receptor (ERR) signaling pathway from Tox21 library (AID 1224848). Further: nearly all actives have a fitted effect of over 50% in size. The procedure, abridged:
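First, 2,000 ERR cells per well were plated and held 6 h at 37 C/5% CO2. Next, compounds in DMSO were pinned in and left 18 h at 37 C. Finally, ONE-Glo was added and luminescence read after 30 min at room temperature.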

A short description of test [6]: qHTS assay to identify small molecule agonists of the estrogen related receptor (ERR) signaling pathway from Tox21 library (AID 1224849; calls by dose curve; further: nearly all actives have a fitted effect of over 15% in size). Particulars: ERR reporter cell line, ONE-Glo luciferase, 18 h; at 92.4 µM (top of the series). A digest of the protocol: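 Cells carrying the ERR reporter were plated and allowed to settle for 6 h, exposed to library compounds for 18 h at 37 C, then lysed with ONE-Glo and luminescence measured.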

Test [7] in a line: qHTS RealTime-Glo MT Cell Viability Assay in HepG2 cells - 24 hour (AID 1224867). Further: nearly all actives have a fitted effect of over 50% in size. The procedure, abridged: (§1)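 Cell number in HepG2 cultures estimated from NanoLuc luminescence generated by metabolic reduction of a prosubstrate by living cells. The homogeneous, nonlytic format allowed repeated reads at 0, 8, 16, 24, 32 and 40 h of compound exposure.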
Test [8] is described as follows: qHTS RealTime-Glo MT Cell Viability Assay in HEK293 cells - 32 hour (AID 1224868). Further: top concentration of the series differs between compounds; nearly all actives have a fitted effect of over 50% in size. A digest of the protocol:
(§2)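 Homogeneous bioluminescent viability format in HEK293 cells (600 cells/well). Following 5 h at 37 C/5% CO2, 23 nL compound was pintooled; the signal was measured repeatedly during 40 h incubation.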

The nature of test [9]: A CellTox Green Cytotoxicity Assay to monitor cytotoxicity in HEK293 cells - 0 hour (AID 1224869). Further: nearly all actives have a fitted effect of over 50% in size. The procedure, abridged: (§3)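 Cells (HEK293, 600/well) and dye reagent are dispensed together. After 5 h at 37 C, 23 nL compound is pinned in. Plates stay at 37 C for 40 h with fluorescence read at 0h, 8h, 16h, 24h, 32h and 40h.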
Test [10] is described as follows: qHTS RealTime-Glo MT Cell Viability Assay in HepG2 cells - 40 hour (AID 1224870). Further: nearly all actives have a fitted effect of over 50% in size. A digest of the protocol:
(§4)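 HepG2 cells mixed with RealTime-Glo MT reagents (NanoLuc plus cell-permeant prosubstrate) were seeded at 600 cells/well, incubated 5 h at 37 C/5% CO2, then pinned with compounds in DMSO; nonlytic luminescence tracked viability during 40 h treatment.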

A short description of test [11]: A CellTox Green Cytotoxicity Assay to monitor cytotoxicity in HEK293 cells - 40 hour (AID 1224871). Further: nearly all actives have a fitted effect of over 45% in size. The procedure, abridged:
as §3

A short description of test [12]: qHTS RealTime-Glo MT Cell Viability Assay in HEK293 cells - 16 hour (AID 1224872). A digest of the protocol:
as §2

Test [13] in a line: qHTS RealTime-Glo MT Cell Viability Assay in HepG2 cells - 8 hour (AID 1224873). Further: nearly all actives have a fitted effect of over 55% in size. A digest of the protocol:
as §4

The nature of test [14]: qHTS RealTime-Glo MT Cell Viability Assay in HEK293 cells - 40 hour (AID 1224874). Further: nearly all actives have a fitted effect of over 50% in size. Conditions: RealTime-Glo luminescence; max response: stronger effect = lower value. A digest of the protocol: (§5)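 Real-time viability in HEK293: signal arises when living cells convert a prosubstrate for NanoLuc in the medium, so luminescence tracks viable cell number. Compound (23 nL, DMSO) added 5 h post-seeding; kinetic reads at 0–40 h, 37 C.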

Test [15] in a line: A CellTox Green Cytotoxicity Assay to monitor cytotoxicity in HEK293 cells - 24 hour (AID 1224875). Further: nearly all actives have a fitted effect of over 45% in size. The procedure, abridged: as §3
Test [16] can be described thus: A CellTox Green Cytotoxicity Assay to monitor cytotoxicity in HepG2 cells - 16 hour (AID 1224876). Further: nearly all actives have a fitted effect of over 45% in size. Further: potency means the concentration at half of the fitted maximal effect. The procedure, abridged: (§6)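 Cells and non-lytic dye reagent are dispensed together (600 HepG2 cells/well) and incubated 5 h before DMSO compound transfer. Kinetic fluorescence is then recorded in the same wells during 40 h at 37 C.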
The nature of test [17]: qHTS RealTime-Glo MT Cell Viability Assay in HepG2 cells - 32 hour (AID 1224877). Further: nearly all actives have a fitted effect of over 55% in size. The procedure, abridged: as §1
The nature of test [18]: A CellTox Green Cytotoxicity Assay to monitor cytotoxicity in HepG2 cells - 24 hour (AID 1224878). Further: nearly all actives have a fitted effect of over 45% in size. Further: potency means the concentration at half of the fitted maximal effect. A digest of the protocol:
as §6

Test [19] can be described thus: A CellTox Green Cytotoxicity Assay to monitor cytotoxicity in HepG2 cells - 40 hour (AID 1224879). Further: nearly all actives have a fitted effect of over 40% in size. Further: potency means the concentration at half of the fitted maximal effect. A digest of the protocol:
as §6

Test [20] is described as follows: qHTS RealTime-Glo MT Cell Viability Assay in HEK293 cells - 0 hour (AID 1224880). The procedure, abridged:
as §5

Several values for one entry are separate records, joined by “and”; a condition that tells them apart may be missing. Identical values can stand only once. Records with an inconclusive call do not appear. Some structures have more than one record in an assay (separate samples or runs), and their calls can disagree. Activity calls are given as the source filed them. Unless noted, the call rests on the fitted dose curve; in most records, active means well fitted curve in the direction sought with a large enough effect in the repeat runs; inconclusive means weak or mixed curves; inactive means no such curve, though single readings can be large; an effect the other way counts as inactive or inconclusive.
On the % scale 0 is the no-effect control and ±100 the full control effect.

Consider `COc1ccccc1[N+](=O)[O-]`, for which the Potency result in test [1], in test [2], in [4], in [5], in [7] and in [8] was “inactive” in each case. Further, the Potency entry in test [9], in [10], in test [11], in test [12], in test [13] and in [15] was “inactive” each time. The Potency entry in [16], in [17], in [18], in test [19] and in test [20] was “inactive” in each case. Also, in test [3], the compound was called inactive. In addition, the activity change, positive = activation in [6] was 2.88% (inactive). Moreover, the max response in [14] is 3.8% (inactive) and 3.66% (inactive).
With `CS(=O)(=O)c1ccc(Cl)cc1`, the Potency result in test [1], in test [2], in test [4], in [5], in test [7] and in [8] was “inactive” throughout. The Potency entry in [9], in test [10], in test [11], in test [12], in [13] and in [15] was “inactive” each time. Also, the Potency entry in test [17], in test [19] and in [20] was “inactive” in each case. The result in test [3] was inactive. In test [6], the activity change, positive = activation is 8.49% (inactive). Besides, the max response in [14] is -0.177% (inactive) and 6.75% (inactive). Also, in test [16], the Potency entry was “inactive and 38.9 µM (active)”.
On to `C[n+]1ccn(CCO)c1`, for which the Potency entry in test [1], in [2], in [4], in [5], in test [7] and in test [8] was “inactive” throughout. In addition, the Potency result in test [9], in test [10], in test [11], in test [12], in [13] and in test [15] was “inactive” each time. Further, the Potency result in [16], in test [17], in test [18], in test [19] and in test [20] was “inactive” each time. The compound was classed as inactive in test [3]. Moreover, in test [6], the activity change, positive = activation is 4.16% (inactive) and -3.23% (inactive). Besides, the max response in [14] is 6.1% (inactive) and 16.8% (inactive).
Turning to `CC(COCC(C)OC(=O)c1ccccc1)OC(=O)c1ccccc1` (stereo not given), the Potency entry in test [1], in test [2], in test [4], in test [5], in test [7] and in test [9] was “inactive” each time. The Potency result in [10], in test [11], in [13], in test [15], in test [16] and in [17] was “inactive” each time. Also, the Potency result in test [18], in test [19] and in test [20] was “inactive” each time. Besides, the compound was classed as inactive in [3]. Further, the activity change, positive = activation in [6] was -2.03% (inactive) and -5.66% (inactive).
Consider `Cc1cc(C)cc(O)c1`, for which the Potency entry in [1], in test [2], in [4], in test [5], in test [7] and in test [8] was “inactive” in each case. Further, the Potency result in test [9], in test [10], in test [11], in test [12], in test [13] and in test [15] was “inactive” in each case. Further, the Potency result in test [16], in test [17], in test [19] and in test [20] was “inactive” each time. Further, in test [3], the call was inactive. In addition, the activity change, positive = activation in test [6] is 8.03% (inactive) and 0.796% (inactive). In addition, the max response in [14] was 6.28% (inactive) and 8.82% (inactive).
For `CC(=O)CC(=O)N(C)C`, the Potency result in test [1], in test [2], in test [4], in [7], in test [8] and in test [9] was “inactive” each time. Moreover, the Potency entry in test [10], in [11], in test [12], in test [13], in [15] and in [16] was “inactive” in each case. In addition, the Potency entry in test [17], in test [18], in [19] and in test [20] was “inactive” each time. The compound was called inactive in test [3]. In addition, the max response in test [14] is 0.701% (inactive) and 6.53% (inactive).
As to `Nc1cccc(C(F)(F)F)c1`, the Potency entry in [1], in [2], in [4], in test [5], in test [7] and in [8] was “inactive” throughout. Besides, the Potency entry in [9], in [10], in [11], in test [12], in test [13] and in test [15] was “inactive” in each case. For the same compound, the Potency result in test [16], in test [17], in [19] and in test [20] was “inactive” in each case. The outcome in test [3] was inactive. Besides, the activity change, positive = activation in test [6] was 2.57% (inactive) and 2.05% (inactive). Further, in test [14], the max response is 3.13% (inactive) and 0.276% (inactive).
Regarding `N#CCC(=O)O`, the Potency entry in [1], in test [2], in [4], in test [5], in test [7] and in test [8] was “inactive” in each case. For the same compound, the Potency entry in [9], in test [10], in test [11], in [12], in [13] and in test [15] was “inactive” in each case. For the same compound, the Potency result in [16], in test [17], in [18], in test [19] and in test [20] was “inactive” throughout. The result in test [3] was inactive. Besides, in test [6], the activity change, positive = activation was 4.35% (inactive) and -0.59% (inactive). In addition, the max response in [14] is -0.419% (inactive) and 10.1% (inactive).
In the case of `CO[Si](CCCNCCN)(OC)OC`, the Potency entry in test [1], in test [2], in [4], in test [7], in test [8] and in test [9] was “inactive” in each case. The Potency result in test [10], in test [11], in [12], in test [13], in test [15] and in test [17] was “inactive” in each case. For the same compound, the Potency result in test [20] was “inactive”. Also, the call in test [3] was inactive. Also, in test [14], the max response was 4.43% (inactive) and -18.7% (inactive). In addition, the Potency entry is “inactive and 49 µM (active)” in test [16]; “inactive and 49 µM (active)” in test [18]; “inactive and 49 µM (active)” in test [19].
Take `CCCCC(CC)COC(=O)c1ccc(C(=O)OCC(CC)CCCC)cc1` (stereo not given): the Potency result in test [1], in test [2], in [4], in [5], in test [7] and in [8] was “inactive” throughout. For the same compound, the Potency entry in [9], in test [10], in test [11], in test [12], in [13] and in test [15] was “inactive” in each case. In addition, the Potency result in [16], in test [17], in test [18], in test [19] and in test [20] was “inactive” each time. Moreover, the result in test [3] was inactive. Further, the activity change, positive = activation in [6] was -0.0437% (inactive). The max response in test [14] was 10.3% (inactive) and 17.5% (inactive).
For `CC(C=O)Cc1ccc(C(C)(C)C)cc1` (stereo not given), the Potency entry in test [1], in [2], in test [4], in [5], in [7] and in [8] was “inactive” in each case. In addition, the Potency result in [9], in test [10], in test [11], in test [12], in test [13] and in [15] was “inactive” each time. In addition, the Potency result in test [16], in test [17], in [18], in test [19] and in [20] was “inactive” each time. In addition, in test [3], the compound was classed as inactive. In addition, the activity change, positive = activation in test [6] was -5.89% (inactive) and -7.2% (inactive). Besides, in [14], the max response was 0.145% (inactive) and -7.53% (inactive).
